In PubChem BioAssay AID652231 (Johns Hopkins Ion Channel Center, 2013):
The whole screen tested about 2,300 compounds, of which about 55 (2%) were called active. The sample holds actives, similar compounds and a random draw of the others, so the mix is not that of the screen.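 The calls were made as follows: active = duplicate-averaged calcium signal over 20% of the ionomycin maximum, relative to buffer baseline; inactive = the rest.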

Assay: calcium mobilization in TMEM16A/YFP HEK293 cells, confirmation, counter-screen for TMEM16A inhibitor project (AID 652231);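 as to calcium response (% of ionomycin): each well's signal is peak minus trough fluorescence divided by its pre-addition baseline; 0% = buffer wells and 100% = ionomycin wells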
Conditions: TMEM16A/YFP HEK293, Fluo4 calcium mobilization, at 10 µM; hits give high values

| SMILES | calcium response (% of ionomycin) |
| --- | --- |
| Cc1ccc(N2C(=O)S/C(=C/c3cn(C)c4ccccc34)C2=O)cc1 | inactive |
| CCCc1cc(=S)n2c([nH]c3ccccc32)c1C#N | inactive |
| Cc1cc(C)cc(NS(=O)(=O)c2ccc(Oc3ncc(C(F)(F)F)cc3Cl)cc2)c1 | inactive |
| Cc1[nH]n(-c2cccc(Cl)c2)c(=O)c1-c1ccc(Cl)cc1 | inactive |
| O=C(CSCc1ccc(Cl)cc1)N1CCN(Cc2ccc3c(c2)OCO3)CC1 | inactive |
| COC(=O)c1ccc(NC(=O)c2ccccc2NS(=O)(=O)c2ccccc2)cc1 | inactive |
| O=S1(=O)CCN(Cc2ccccc2Cl)CC1 | inactive |
| CC(NC(=O)c1ccco1)C(=O)Nc1nc(-c2ccccn2)cs1 (configuration not stated) | inactive |
| CCOC(=O)C1=C(CN2CCc3ccccc32)NC(=O)NC1c1cccc([N+](=O)[O-])c1 (configuration not stated) | inactive |
| Cn1c(=O)n(C)c2cc(S(=O)(=O)N3CCCc4ccccc43)ccc21 | inactive |
| N#Cc1nc(N)nc(N(c2ccccc2)c2ccccc2)n1 | inactive |
| Cc1cccc(-n2c(SCC(N)=O)nc3c(c2=O)C2(CCCCC2)Cc2ccccc2-3)c1 | inactive |
| Cc1ccc(NC(=O)C(C)c2cccc(C(=O)c3ccccc3)c2)cc1 (configuration not stated) | 20.5% (active) |
| O=C(Nc1ccccc1)c1ccccc1NC(=O)C(F)(F)F | inactive |
| COc1ccc(NC(=O)C2=CC(c3ccc(OC)c(OC)c3)=NS(=O)(=O)N2C)cc1 | inactive |
| CCC(=O)Nc1ccc2nc(C)n(Cc3ccccc3Cl)c(=O)c2c1 | inactive |
| CCOC(=O)C(Sc1ncc(C#N)c(N)n1)C(C)C (configuration not stated) | inactive |
| CCCOc1ccc(Cc2c(Cl)nc(SC)nc2NC)cc1 | inactive |
| O=C(Nc1cccc(S(=O)(=O)Nc2ccc(Cl)cc2)c1)c1ccc2c(c1)OCCO2 | inactive |
| Cc1nc2ccccc2cc1OCc1ccc(F)cc1 | inactive |
| CCN(CC)S(=O)(=O)c1ccc(N(C)Cc2ccc(C(F)(F)F)cc2)nc1 | inactive |
| CCc1cc2c(N3CCN(c4nnc(CC)s4)CC3)ncnc2s1 | inactive |
| CC(=O)c1c(C)[nH]c(C(=O)COC(=O)c2cccc(S(=O)(=O)N(C)c3ccccc3)c2)c1C | inactive |
| COc1ccc(-n2c(C)cc(C(=O)CSc3nnc(-c4cccs4)o3)c2C)cc1 | inactive |
| N#Cc1nc(COc2ccc(-c3ccccc3)cc2)oc1NCc1cccnc1 | inactive |
| COc1cc(CC(=O)Nc2nc(-c3ccc(F)c(F)c3)cs2)cc(OC)c1OC | inactive |

| SMILES | calcium response (% of ionomycin) |
| --- | --- |
| CCOC(=O)C1CCN(c2ncnc3c2oc2ccc(Br)cc23)CC1 | inactive |
| CCCCn1ccnc1C(=O)c1cccc(S(=O)(=O)N2c3ccccc3CC2C)c1 (configuration not stated) | inactive |
| COc1ccc2[nH]cc(/C=C(/C#N)S(=O)(=O)c3ccccc3)c2c1 | inactive |
| CCOC(=O)c1cccc(NC(=O)CCn2nnc3ccccc32)c1 | inactive |
| Cc1ccc(C)c(N2CCN(C(=O)CCCCn3c(=O)[nH]c4ccccc4c3=O)CC2)c1 | inactive |
| Cn1c(CCN2CCCCCC2)nc2cc(NC(=O)Nc3ccccc3)ccc21 | inactive |
| COc1ccc(Cl)cc1NC(=O)CCS(=O)(=O)c1cc2c(cc1C)NC(=O)CO2 | inactive |
| O=C(Nc1nc(-c2ccc3c(c2)OCO3)cs1)c1ccncc1 | inactive |
| CN(c1cccc(NC(=O)c2ccc(CN3CCc4ccccc4C3)cc2)c1)S(C)(=O)=O | inactive |
| Cc1ccc(NC(=O)CN(C)CC(=O)Nc2cccc(F)c2)cc1[N+](=O)[O-] | inactive |
| O=C(CN1CCN(C(=S)NC2CCCC2)CC1)Nc1ccc(Oc2ccccc2)cc1 | inactive |
| COc1ccc(CCC(=O)c2ccc(OC)cc2)cc1 | inactive |
| Cc1nc(CNS(=O)(=O)c2ccc(Oc3ccccc3)cc2)cs1 | inactive |
| CSc1cccc(NC(=S)N(C(C)C)C(C)c2ccccn2)c1 (configuration not stated) | inactive |
| CSc1nsc(NC(=O)Nc2ccccc2)n1 | inactive |
| COC(=O)c1ccc(COC(=O)c2c(C)nn(Cc3ccccc3Cl)c2Cl)o1 | inactive |
| CN(C)c1cc[n+](Cc2ccccc2)cc1 | inactive |
| Cc1ccc(C)c(N2CCN(S(=O)(=O)c3ccc4c(c3)oc(=O)n4C)CC2)c1 | inactive |
| O=C(COc1ccccc1)NCc1ccc2c(c1)OCO2 | inactive |
| Cn1c(CN2CCOCC2)nc2cc(NC(=O)c3ccc(Cl)cc3)ccc21 | inactive |
| O=C(NCCc1ccc2c(c1)OCCO2)c1cc2ccccc2o1 | inactive |
| CC(C)(C)C(=O)/C(C#N)=C/c1ccc(O)cc1 | inactive |
| CC(=O)c1cc(CN2CCC(C(=O)Nc3cccc(-c4cscn4)c3)CC2)cs1 | inactive |
| COc1ccc(-c2nc(CCNC(=O)c3ccc(Br)o3)cs2)cc1 | inactive |
| CCn1nccc1C(=O)Nc1ccc(S(=O)(=O)NC23CC4CC(CC(C4)C2)C3)cc1 | inactive |
| Cc1ccc(-n2ncc3c(N4CCN(c5ccc(F)cc5)CC4)ncnc32)c(C)c1 | inactive |

| SMILES | calcium response (% of ionomycin) |
| --- | --- |
| c1ccc(-c2nnc(SCc3nc4ccccc4[nH]3)o2)cc1 | inactive |
| Fc1ccc(CSc2nnc(-c3cc4c(s3)-c3ccccc3CC4)o2)cc1 | inactive |
| S=C(NCc1ccc(Cl)cc1)NC12CC3CC(CC(C3)C1)C2 | inactive |
| Cc1ccc2c(c1)N(CC(=O)N1CCCc3ccccc31)C(=O)C(C)O2 (configuration not stated) | inactive |
| C=CCn1c(SCC(=O)Nc2nc3ccccc3s2)nnc1-c1ccccc1O | inactive |
| Fc1ccc2[nH]c3c(N4CCSCC4)ncnc3c2c1 | inactive |
| S=C(NCc1cccs1)Nc1ccc(Cl)cc1 | inactive |
| O=C(N/N=C/c1cc(Cl)cc([N+](=O)[O-])c1O)C(O)(c1ccccc1)c1ccccc1 | inactive |
| Cc1noc(C)c1COC(=O)c1cc2ccccc2cc1O | inactive |
| Cc1ccc2c(c1)N(S(=O)(=O)c1cc(-c3cc(C)no3)ccc1C)CCO2 | inactive |
| COc1ccc(OCC(=O)NCCc2ccc(S(N)(=O)=O)cc2)cc1 | inactive |
| CC(C)CNC(=S)NNC(=O)c1nn(C)cc1Cl | inactive |
| Cc1ccc(-c2csc(-c3c[nH]c4ccccc34)n2)cc1 | inactive |
| O=C1c2ccccc2C(Nc2ccc3c(c2)OCCO3)N1Cc1ccco1 (configuration not stated) | inactive |
| CCOC(=O)N1CC=C2C(C#N)=C(N)C(C#N)(C#N)[C@H](c3cccs3)[C@H]2C1 | inactive |
| Cc1ccc(C(=O)O)cc1-c1ccc(/C=C2\SC(=O)N(CC(=O)Nc3ccc4c(c3)OCO4)C2=O)o1 | inactive |
| O=c1cc(C(F)(F)F)[nH]c(=O)n1C1CCCCC1 | inactive |
| COc1cccc(CNS(=O)(=O)c2ccc3c(c2)CC(C)N3C(=O)C2CCC2)c1 (configuration not stated) | inactive |
| N#CC1=C(SCc2ccccc2)NC(=O)C(C#N)C12CCCC2 (configuration not stated) | inactive |
| Cc1nc2c(C(=O)NCc3ccc4c(c3)OCO4)c[nH]n2c(=O)c1Cc1ccccc1F | inactive |
| O=C1NC(=O)C2C1C(c1ccc([N+](=O)[O-])cc1)=NN2Cc1ccccc1 (configuration not stated) | inactive |
| CN(Cc1cccnc1)C(=O)c1cc(COc2ccc3ncccc3c2)on1 | inactive |
| COc1ccc(CNc2nnnn2C)cc1 | inactive |
| Cc1nc(C)c(-c2csc(NCCc3ccccc3)n2)s1 | inactive |
| CCCCCc1ccc(-c2ccc(C(=O)O)cc2)nc1 | inactive |
| O=C(NC(=S)Nc1ccccc1C(=O)O)c1ccc(-c2ccc(Br)cc2)o1 | 29% (active) |

| SMILES | calcium response (% of ionomycin) |
| --- | --- |
| CCCC(=O)Nc1ccccc1N1CCN(C(=O)c2ccccc2)CC1 | inactive |
| COc1ccc(S(=O)(=O)NCCCCOc2ccc(Cl)cc2)cc1 | inactive |
| Cc1cccc(N=Nc2c(O)[nH]c3ccc(F)cc23)c1 | inactive |
| Cc1nc(SCC(=O)N2CCc3ccccc3C2)c2c(C)c(C)sc2n1 | inactive |
| Cc1ccc(F)cc1NC(=O)Cc1nn(C)c(=O)c2ccccc12 | inactive |
| Cc1ccc(-n2[nH]c(C)c(/C=N/N3C(=O)c4cccc5cccc(c45)C3=O)c2=O)cc1 | 43.5% (active) |
| CC1=NN(c2cccc(Cl)c2)C(=O)C12CC(C)=C(C)CS2 (configuration not stated) | inactive |
| COc1ccc(CN(C)C(=O)CC(c2ccccc2)c2ccccc2)cc1 | inactive |
| Cc1cc(C=O)c(C)n1-c1ccc(NC2CCCCC2)c([N+](=O)[O-])c1 | inactive |
| Cc1ccc(-c2noc(CSc3nnnn3-c3ccccc3)n2)cc1 | inactive |
| Cc1ccccc1-n1nnnc1SCCCC(=O)c1ccc(F)cc1 | inactive |
| Cc1ccc(N)cc1-n1c(C)ccc1C | inactive |
| C=CCSc1nsc(NC(=O)Nc2cccc(C(C)=O)c2)n1 | inactive |
| CSc1nnc2c(n1)OC(c1ccsc1)N(C(C)=O)c1ccccc1-2 (configuration not stated) | inactive |
| CC1CCN(C(=O)c2ccc(CSc3ccc(Cl)cc3)cc2)CC1 | inactive |
| CN1c2ccc(C=O)c3c(C=O)ccc(c23)N(C)C1(C)C | 64.5% (active) |
| COc1ccc(C(=O)NC2CCCc3c2cnn3-c2cccc(C)c2C)c(OC)n1 (configuration not stated) | inactive |
| O=C(O)c1ccc(NC(=O)C2CCCCC2)cc1 | inactive |
| S=C(NCC1CCCO1)N1CCN(c2ccc(Cl)c(Cl)c2)CC1 (configuration not stated) | inactive |
| O=C(CNCCC1=CCCCC1)Nc1ccccc1N1CCCCCC1 | inactive |
| CCCCNC(=O)CSc1nc2n[nH]c(C)c2c(=N)n1-c1cccc(Cl)c1C | inactive |
| O=C(COC(=O)CCc1c[nH]c(=O)[nH]1)Nc1ccccc1Cl | inactive |
| CCOC(=O)N1CCN(C(=O)c2ccc3c(c2)N(Cc2ccc(C)cc2)CCS3)CC1 | inactive |
| C=C(C)Cn1c(C)cc(C)c(S(=O)(=O)c2ccccc2C)c1=O | inactive |
